Results reported in the supplement of paper PMC13380429.
Values without a mark were called inactive.

These compounds were tested on Vero E6 infected with SARS-CoV-2 (assay: inhibition of SARS-CoV-2 cytopathic effect; higher = more antiviral protection, active = above 15). Conditions: 100 nM; 48 h.

First: CC(C)(C)NCC(O)c1ccc(O)c(CO)c1 (stereo unspecified) [albuterol]
Second: CC(C)(C)NCC(O)c1cc(O)cc(O)c1 (stereo unspecified)
The “inhibition of SARS-CoV-2 cytopathic effect” value (“inhibition” for short) of the first is lower: -5.03% for the first, -1.85% for the second.

Going from C[C@H]1CC[C@H](n2c3cnccc3c3cnc(Nc4ccc5c(n4)CCN(C(=O)CO)C5)nc32)CC1 to Cc1ccc(C(=O)Nc2cccc(C(F)(F)F)c2)cc1Nc1nc(-c2cccnc2)nc2c1cnn2C, the “inhibition” value rises from -1.1% to 3.74%.

Compared with CC[C@H](C)C(=O)O[C@H]1C[C@@H](C)C=C2C=C[C@H](C)[C@H](CC[C@@H]3C[C@@H](O)CC(=O)O3)[C@H]21 [lovastatin], CCCC(=O)Nc1ncnc2c1ncn2[C@@H]1O[C@@H]2COP(=O)(O)O[C@H]2[C@H]1OC(=O)CCC [bucladesine] is lower in “inhibition” value: 1.14% for the first, -2.82% for the second.

First: O=C(OCC(COC(=O)c1cccnc1)(COC(=O)c1cccnc1)COC(=O)c1cccnc1)c1cccnc1 [niceritrol]
Second: O=C(Nc1ccccc1F)N[C@H]1N=C(c2ccccc2)c2ccccc2NC1=O
The “inhibition” value of the first is higher: 2.18% for the first, -0.15% for the second.

Going from CN(C)CCC=C1c2ccccc2CCc2ccccc21 [amitriptyline] to CCc1ccccc1OC[C@@H](O)CN[C@H]1CCCc2ccccc21, the “inhibition” value falls from 5.58% to -3.44%.

Compared with COc1cccc(OC)c1C(=O)N[C@@H]1C(=O)N2[C@@H]1SC(C)(C)[C@@H]2C(=O)O [methicillin], COC(=O)N1CC[C@@H]2[C@H]1CCC[C@@]2(O)C#Cc1cccc(C)c1 [mavoglurant] is higher in “inhibition” value: -1.39% for the first, 2.27% for the second.

Going from OC[C@H]1O[C@H](O[C@H]2O[C@H](CO)[C@@H](O)[C@H](O)[C@H]2O)[C@H](O)[C@@H](O)[C@@H]1O [cabaletta] to C[C@@H](CN)CC(=O)O [3-methyl-GABA], the “inhibition” value falls from 5.33% to 1.28%.

Compared with CC/C(=C(/c1ccc(/C=C/C(=O)O)cc1)c1ccc2[nH]ncc2c1)c1ccc(F)cc1Cl, CC1=CC(=C(c2ccc(N)cc2)c2ccc(N)cc2)C=CC1=N [basic-fuchsin] is higher in “inhibition” value: -1.84% for the first, 1.45% for the second.

Compared with O=C(NC1CCN(CCCCC2(C(=O)NCC(F)(F)F)c3ccccc3-c3ccccc32)CC1)c1ccccc1-c1ccc(C(F)(F)F)cc1 [lomitapide], O=c1[nH]c2ccccc2n1CCCN1CCN(C(c2ccccc2)c2ccccc2)CC1 [oxatomide] is higher in “inhibition” value: 0.35% for the first, 1.85% for the second.

Going from CCCCOC(=O)c1cc2c(cn1)[nH]c1ccccc12 [beta-CCB] to C[C@H](Cc1cc2c(c(C(N)=O)c1)N(CCCO)CC2)NCCOc1ccccc1OCC(F)(F)F [silodosin], the “inhibition” value rises from -0.04% to 2.16%.

Going from Cc1c(F)cc(C(=O)NC2CC2)cc1-c1ccc(C(=O)NCC(C)(C)C)cn1 [losmapimod] to Cc1cc(OCC(=O)O)cc(C)c1Cc1ccc(O)c(C(C)C)c1 [sobetirome], the “inhibition” value falls from -1.7% to -3.41%.

Going from C=C1CCN([C@H](C)[C@](O)(Cn2cncn2)c2ccc(F)cc2F)CC1 [efinaconazole] to Cn1cc(-c2ccc3nnc(C(F)(F)c4ccc5ncccc5c4)n3n2)cn1, the “inhibition” value rises from 0.85% to 4.23%.

First: CCN(Cc1ccc(Cl)nc1)/C(=C/[N+](=O)[O-])NC [nitenpyram]
Second: Sc1ncnc2nc[nH]c12 [mercaptopurine]
The “inhibition” value of the first is lower: -0.29% for the first, 2.14% for the second.

Same assay, conditions: 833.33 nM; 48 h

Going from CN1C2C=C(c3sccc3Br)CC1CC2 (stereo unspecified) to COC(=O)N1CC[C@@H]2[C@H]1CCC[C@@]2(O)C#Cc1cccc(C)c1 [mavoglurant], the “inhibition” value rises from -2.31% to -1.9%.

Going from O=C(Cc1ccc(Cl)c(Cl)c1)N1CCCC[C@@H]1CN1CCCC1 to COc1cc(N)c(Cl)cc1C(=O)OCCN1CCCCC1, the “inhibition” value rises from -0.63% to 1.01%.

First: CCOC(=O)N1CCC(=C2c3ccc(Cl)cc3CCc3cccnc32)CC1 [loratadine]
Second: CN1CCN(CCCN2c3ccccc3Sc3ccc(Cl)cc32)CC1 [prochlorperazine]
The “inhibition” value of the first is lower: -0.88% for the first, -0.06% for the second.

First: NS(=O)(=O)c1ccc(-n2nc(C(F)(F)F)cc2-c2ccc(Cl)cc2)cc1
Second: Cn1cc(-c2ccc3nnc(C(F)(F)c4ccc5ncccc5c4)n3n2)cn1
The “inhibition” value of the first is lower: -0.43% for the first, 0.5% for the second.

First: CC(C)OC(=O)C(C)(C)Oc1ccc(C(=O)c2ccc(Cl)cc2)cc1 [fenofibrate]
Second: CC1=CC(=C(c2ccc(N)cc2)c2ccc(N)cc2)C=CC1=N [basic-fuchsin]
The “inhibition” value of the first is higher: -0.31% for the first, -0.79% for the second.

Compared with COC(=O)C1=C(C)NC(C)=C([N+](=O)[O-])[C@@H]1c1ccccc1C(F)(F)F (racemic), C[C@H](Cc1cc2c(c(C(N)=O)c1)N(CCCO)CC2)NCCOc1ccccc1OCC(F)(F)F [silodosin] is lower in “inhibition” value: 2.63% for the first, 2.24% for the second.

Compared with Nc1cc(Cl)c(N=C2NCCN2)c(Cl)c1 [apraclonidine], Nc1cccc2c(=O)[nH][nH]c(=O)c12 [monosodium-alpha-luminol] is higher in “inhibition” value: -1.26% for the first, -0.92% for the second.

First: N[C@@H](Cc1cc(-c2ccc(Cl)cc2Cl)cc(CP(=O)(O)O)c1O)C(=O)O
Second: Cc1cc(OCC(=O)O)cc(C)c1Cc1ccc(O)c(C(C)C)c1 [sobetirome]
The “inhibition” value of the first is higher: 2.63% for the first, -2.42% for the second.

Going from O=C1C=C2C=C[C@@H]3C[C@@]2(O1)[C@H]1CCCCN31 [securinine] to CC[C@H](C)C(=O)O[C@H]1C[C@@H](C)C=C2C=C[C@H](C)[C@H](CC[C@@H]3C[C@@H](O)CC(=O)O3)[C@H]21 [lovastatin], the “inhibition” value falls from 7.21% to 1.16%.

Compared with Cc1c(O)c(=O)n(-c2ccccc2)n1C [4-hydroxy-phenazone], CCCCOC(=O)c1cc2c(cn1)[nH]c1ccccc12 [beta-CCB] is lower in “inhibition” value: -1.8% for the first, -2.91% for the second.

Compared with CCn1cc(-c2cccc(C(F)(F)F)c2)c2sc(C(=N)NC3CCS(=O)(=O)CC3)cc2c1=O, Cc1ccc(C(=O)Nc2cccc(C(F)(F)F)c2)cc1Nc1nc(-c2cccnc2)nc2c1cnn2C is higher in “inhibition” value: 0.93% for the first, 8.31% for the second.

Compared with CC(C)(C)NCC(O)c1ccc(O)c(CO)c1 (stereo unspecified) [albuterol], CC(C)(C)NCC(O)c1cc(O)cc(O)c1 (stereo unspecified) is higher in “inhibition” value: -4.97% for the first, -0.02% for the second.

Compared with C[C@H]1CC[C@H](n2c3cnccc3c3cnc(Nc4ccc5c(n4)CCN(C(=O)CO)C5)nc32)CC1, C=C1CCN([C@H](C)[C@](O)(Cn2cncn2)c2ccc(F)cc2F)CC1 [efinaconazole] is higher in “inhibition” value: -0.44% for the first, 0.56% for the second.

First: O=C(OCC(COC(=O)c1cccnc1)(COC(=O)c1cccnc1)COC(=O)c1cccnc1)c1cccnc1 [niceritrol]
Second: O=C(Nc1ccccc1F)N[C@H]1N=C(c2ccccc2)c2ccccc2NC1=O
The “inhibition” value of the first is higher: 0.03% for the first, -1.67% for the second.

Going from CN(C)CCC=C1c2ccccc2CCc2ccccc21 [amitriptyline] to CCc1ccccc1OC[C@@H](O)CN[C@H]1CCCc2ccccc21, the “inhibition” value falls from 1.84% to -0.6%.

Going from COc1cccc(OC)c1C(=O)N[C@@H]1C(=O)N2[C@@H]1SC(C)(C)[C@@H]2C(=O)O [methicillin] to Cc1c(F)cc(C(=O)NC2CC2)cc1-c1ccc(C(=O)NCC(C)(C)C)cn1 [losmapimod], the “inhibition” value falls from -0.54% to -4.24%.

Going from OC[C@H]1O[C@H](O[C@H]2O[C@H](CO)[C@@H](O)[C@H](O)[C@H]2O)[C@H](O)[C@@H](O)[C@@H]1O [cabaletta] to CCCC(=O)Nc1ncnc2c1ncn2[C@@H]1O[C@@H]2COP(=O)(O)O[C@H]2[C@H]1OC(=O)CCC [bucladesine], the “inhibition” value falls from 3.33% to 0.58%.

Compared with CC/C(=C(/c1ccc(/C=C/C(=O)O)cc1)c1ccc2[nH]ncc2c1)c1ccc(F)cc1Cl, O=c1[nH]c2ccccc2n1CCCN1CCN(C(c2ccccc2)c2ccccc2)CC1 [oxatomide] is higher in “inhibition” value: 0.21% for the first, 1.64% for the second.

First: O=C(NC1CCN(CCCCC2(C(=O)NCC(F)(F)F)c3ccccc3-c3ccccc32)CC1)c1ccccc1-c1ccc(C(F)(F)F)cc1 [lomitapide]
Second: CCN(Cc1ccc(Cl)nc1)/C(=C/[N+](=O)[O-])NC [nitenpyram]
The “inhibition” value of the first is higher: -1.45% for the first, -1.84% for the second.

First: C[C@@H](CN)CC(=O)O [3-methyl-GABA]
Second: Sc1ncnc2nc[nH]c12 [mercaptopurine]
The “inhibition” value of the first is lower: 1.08% for the first, 1.92% for the second.
